Assay results taken from the supplement of paper PMC6992640.
± gives the standard deviation of the averaged measurements.

What was measured:
Test in all cases: cell viability (% of vehicle); higher = less cytotoxic
HCI01 [1] = cells of a triple-negative basal-like breast cancer xenograft; conditions: 1 µM; 72 h
UCD52 [2] = cells of a triple-negative basal-like breast cancer xenograft; conditions: 1 µM; 72 h
WHIM2 [3] = cells of a triple-negative basal-like breast cancer xenograft; conditions: 1 µM; 72 h
WHIM30 [4] = cells of a triple-negative basal-like breast cancer xenograft; conditions: 1 µM; 72 h
HCI01 [5] = conditions: 10 µM; 72 h
HCI03 = cells of an ER-positive luminal breast cancer xenograft; conditions: 10 µM; 72 h
HCI09 = cells of a triple-negative luminal androgen receptor type breast cancer xenograft; conditions: 10 µM; 72 h
HCI11 = cells of an ER-positive luminal breast cancer xenograft; conditions: 10 µM; 72 h
HCI13 = cells of an ER-positive luminal breast cancer xenograft; conditions: 10 µM; 72 h
HCI16 = cells of a triple-negative basal-like breast cancer xenograft; conditions: 10 µM; 72 h
UCD52 [6] = conditions: 10 µM; 72 h
WHIM2 [7] = conditions: 10 µM; 72 h
WHIM30 [8] = conditions: 10 µM; 72 h

SMILES	cell viability (HCI01 [1])	cell viability (UCD52 [2])	cell viability (WHIM2 [3])	cell viability (WHIM30 [4])	cell viability (HCI01 [5])	cell viability (HCI03)	cell viability (HCI09)	cell viability (HCI11)	cell viability (HCI13)	cell viability (HCI16)	cell viability (UCD52 [6])	cell viability (WHIM2 [7])	cell viability (WHIM30 [8])
CNC1CCC(c2ccc(Cl)c(Cl)c2)c2ccccc21.Cl (stereo unspecified) [Sertraline HCl]	92.9	78.6	101	85.2	27.7 ± 2.6	74.8	32.2 ± 4.6	79.2	118 ± 3.2	60.4	29.3 ± 0.42	42.8 ± 3.1	58.9 ± 1.9
COc1cccc2c1C(=O)c1c(O)c3c(c(O)c1C2=O)CC(O)(C(=O)CO)CC3OC1CC(N)C(O)C(C)O1.Cl (stereo unspecified) [Doxorubicin (Adriamycin) HCl]	93.6	38.7	26.8	45.9	70.4 ± 23	196	29.7 ± 8.2	41.4	–	66.1	33.1 ± 1.4	35.6 ± 6.6	77 ± 21
C[C@H]1O[C@@H](O[C@H]2[C@@H](O)C[C@H](O[C@H]3[C@@H](O)C[C@H](O[C@H]4CC[C@@]5(C)[C@H](CC[C@@H]6[C@@H]5C[C@@H](O)[C@]5(C)[C@@H](C7=CC(=O)OC7)CC[C@]65O)C4)O[C@@H]3C)O[C@@H]2C)C[C@H](O)[C@@H]1O [Digoxin]	50.6	25.3	138	25.7	35.2 ± 3	97.9	40.1 ± 17	69.2	–	45.8	66.6 ± 8.6	66.4 ± 7.6	41.4 ± 1.1
CN1CCC(COc2cnc(-c3cccc(Cn4nc(-c5cccc(C#N)c5)ccc4=O)c3)nc2)CC1	83.2	79.2	97.8	79.6	87.4 ± 46	45.7	15.5 ± 4.2	57.6	72.4 ± 35	–	28 ± 5.6	34.3 ± 2.1	65.8 ± 4.3
CO[C@H]1C[C@@H]2CC[C@@H](C)[C@@](O)(O2)C(=O)C(=O)N2CCCC[C@H]2C(=O)O[C@H]([C@H](C)C[C@@H]2CC[C@@H](O)[C@H](OC)C2)CC(=O)[C@H](C)/C=C(\C)[C@@H](O)[C@@H](OC)C(=O)[C@H](C)C[C@H](C)/C=C/C=C/C=C/1C [Rapamycin (Sirolimus)]	78.1	52.6	68.3	75.4	40.4 ± 7.5	69.6	30.6 ± 8.6	51.6	39.5 ± 5.2	57.1	25.5 ± 2.9	42 ± 2.1	68.9 ± 29
CC(C)(C)Cn1c(N)nc2ccc(-c3[nH]c(C(C)(C)C)nc3-c3ccc(F)cc3)nc21.CS(=O)(=O)O.CS(=O)(=O)O	67.7	46.4	65.4	61.1	58.4 ± 4.5	54.2	36.8 ± 15	81	58.7 ± 0.99	72.3	36.7 ± 1.6	39.5 ± 3.9	64.2 ± 9.7
CCN(CC)CCNC(=O)c1c(C)[nH]c(C=C2C(=O)Nc3ccc(F)cc32)c1C [Sunitinib]	81.1	73	66	86.7	106 ± 39	134	71.8 ± 35	134	–	125	61.8 ± 3.4	104 ± 68	37.9 ± 7.1
CNCCC(Oc1cccc2ccccc12)c1cccs1.Cl (stereo unspecified) [Duloxetine HCl]	85.4	95.4	91.1	79.7	87.3 ± 6.3	106	55.9 ± 34	70.8	112 ± 11	66.6	30.9 ± 1.8	38.5 ± 0.71	80.9 ± 9.8
Cc1c(OCC(F)(F)F)ccnc1CS(=O)c1nc2ccccc2[nH]1 (stereo unspecified) [Lansoprazole]	–	–	–	–	170 ± 24	160	97.4 ± 32	128	142 ± 24	144	190 ± 5.9	–	–
CCCc1cc(=O)[nH]c(=S)[nH]1 [Propylthiouracil]	–	–	–	–	70.4 ± 44	153	100 ± 12	97.8	143 ± 30	120	91.2 ± 3.8	100 ± 38	–
CS(=O)(=O)CCNCc1ccc(-c2ccc3ncnc(Nc4ccc(OCc5cccc(F)c5)c(Cl)c4)c3c2)o1 [Lapatinib]	–	–	–	–	112 ± 63	45.4	39.3 ± 17	98.8	42.2 ± 0.47	168	51.2 ± 3.6	40.7 ± 5.3	–
CCCSc1ccc2nc(NC(=O)OC)[nH]c2c1 [Albendazole]	–	–	–	–	166 ± 38	131	172 ± 35	93.6	127 ± 10	160	95.4 ± 25	123 ± 28	–
NC(=O)c1cnccn1 [Pyrazinamide]	–	–	–	–	66.5 ± 42	126	90.8 ± 15	93.8	99.7 ± 1.4	98.9	85.8 ± 0.98	90.2 ± 30	–
CN1CCN(CCCN2c3ccccc3Sc3ccc(Cl)cc32)CC1 [Prochlorperazine]	–	–	–	–	113 ± 3	118	98.8 ± 8.7	91.1	128 ± 17	92.1	63.7 ± 7.7	74.7 ± 5	–
CCC1(c2ccccc2)C(=O)NCNC1=O [Primidone]	–	–	–	–	78.1 ± 54	162	105 ± 2.9	90.6	134.7 ± 0.7	121	85.1 ± 8.9	100 ± 33	–
COC(c1ccccc1)(c1ccccc1)C(Oc1nc(C)cc(C)n1)C(=O)O (stereo unspecified) [Ambrisentan]	–	–	–	–	79.8 ± 52	128	92.8 ± 15	84	94.1 ± 1.8	106	74.7 ± 11	107 ± 16	–
OCCN1CC(O)C(O)C(O)C1CO (stereo unspecified) [Miglitol]	–	–	–	–	68.9 ± 43	136	99.2 ± 8.7	92.4	113 ± 0.17	116	86.2 ± 7.9	95.7 ± 50	–
COc1cc(Cc2cnc(N)nc2N)cc(OC)c1OC [Trimethoprim]	–	–	–	–	78.3 ± 37	144	91.1 ± 7.9	93	117 ± 22	120	95.4 ± 7.4	118 ± 7.3	–
NS(=O)(=O)c1cc2c(cc1Cl)NC(C(Cl)Cl)NS2(=O)=O (stereo unspecified) [Trichlormethiazide]	–	–	–	–	104 ± 57	164	98.053 ± 0.0031	89.9	129.2 ± 0.42	186	142 ± 9.3	141 ± 8.7	–

SMILES	cell viability (HCI01 [1])	cell viability (UCD52 [2])	cell viability (WHIM2 [3])	cell viability (WHIM30 [4])	cell viability (HCI01 [5])	cell viability (HCI03)	cell viability (HCI09)	cell viability (HCI11)	cell viability (HCI13)	cell viability (HCI16)	cell viability (UCD52 [6])	cell viability (WHIM2 [7])	cell viability (WHIM30 [8])
COc1ccc(Cl)cc1C(=O)NCCc1ccc(S(=O)(=O)NC(=O)NC2CCCCC2)cc1 [Glibenclamide]	–	–	–	–	103 ± 13	151	93.7 ± 16	93.2	108.2 ± 0.86	110	119 ± 3.5	134.7 ± 0.95	–
CC1CCN(C(=O)CC#N)CC1N(C)c1ncnc2[nH]ccc12.O=C(O)CC(O)(CC(=O)O)C(=O)O (stereo unspecified)	–	–	–	–	188 ± 8.3	151	77.7 ± 1.5	115	104 ± 9.7	141	109 ± 21	87.9 ± 3	–
CC(=O)Nc1ccccc1 [Acetanilide]	–	–	–	–	76.6 ± 44	163	99.2 ± 7.3	81.8	110 ± 8.1	138	75.2 ± 13	126 ± 14	–
CC(C)CC(NC(=O)C(CCc1ccccc1)NC(=O)CN1CCOCC1)C(=O)NC(Cc1ccccc1)C(=O)NC(CC(C)C)C(=O)C1(C)CO1 (stereo unspecified) [Carfilzomib (PR-171)]	29.2	16.6	43.9	22.9	32.3 ± 3.5	–	25.7 ± 4.7	55.9	32.9 ± 4.7	38.9	64.4 ± 11	26.4 ± 11	68.8 ± 2.6
CC(C)c1nc(N(C)S(C)(=O)=O)nc(-c2ccc(F)cc2)c1C=CC(O)CC(O)CC(=O)[O-].CC(C)c1nc(N(C)S(C)(=O)=O)nc(-c2ccc(F)cc2)c1C=CC(O)CC(O)CC(=O)[O-].[Ca+2] (stereo unspecified) [Rosuvastatin Calcium]	96.2	83.1	83.4	84.8	109 ± 2.8	115	112 ± 44	–	126 ± 30	117	50.8 ± 4.2	44.1 ± 6.8	88.4 ± 11
CCCNC(C)C(=O)Nc1ccccc1C (stereo unspecified) [Prilocaine]	–	–	–	–	77.2 ± 50	145	102 ± 1.6	92	119.7 ± 0.81	108	79.7 ± 1.1	98.7 ± 19	–
NC(=O)c1ncn(C2OC(CO)C(O)C2O)n1 (stereo unspecified) [Ribavirin]	–	–	–	–	72.7 ± 49	148	92.7 ± 2.2	93.7	118 ± 9.9	110	96.4 ± 6.9	99.1 ± 46	–
COc1ccc2cc(CCC(C)=O)ccc2c1 [Nabumetone]	–	–	–	–	170 ± 32	172	200 ± 62	141	199 ± 10	136	151 ± 25	117 ± 11	–
C1=C\COCc2cc(ccc2OCCN2CCCC2)Nc2nccc(n2)-c2cccc(c2)COC/1 [Pacritinib]	70.5	49.1	77.3	47.3	28.9 ± 7.5	–	25.9 ± 3.1	131	50.7 ± 7	133	35.1 ± 1.6	49.9 ± 4.6	50.7 ± 17
COc1cccc2c1C(=O)c1c(O)c3c(c(O)c1C2=O)CC(O)(C(=O)CO)CC3OC1CC(N)C(O)C(C)O1.Cl (stereo unspecified) [Epirubicin HCl]	105	35.9	22.2	46.4	56.2 ± 19	–	26.2 ± 13	50.5	–	35.4	22.7 ± 4	29.1 ± 15	50.8 ± 12
CC1(COc2ccc3c(c2)ncn3-c2ccc3cccc(N4CCC(N)CC4)c3n2)COC1	97.6	138	–	71.3	41.1 ± 22	–	12.7 ± 2.4	–	26.6 ± 24	–	34 ± 9.8	35 ± 13	60.3 ± 3.4
CC(=O)C1(O)Cc2c(O)c3c(c(O)c2C(OC2CC(N)C(O)C(C)O2)C1)C(=O)c1ccccc1C3=O.Cl (stereo unspecified) [Idarubicin HCl]	–	32.5	28.8	41.2	37.5 ± 5.3	67.6	28.4 ± 1.2	27.8	47.1 ± 3.2	32.1	31.4 ± 6.4	29.3 ± 9.9	44.7 ± 14
O=C(Nc1ccccc1)c1ccccc1O [Salicylanilide]	–	–	–	–	165 ± 40	133	143 ± 34	111	98.3 ± 6.3	153	123 ± 4.3	160 ± 20	–
Cc1cnc(C(=O)O)c[n+]1[O-] [Acipimox]	–	–	–	–	76.1 ± 45	159	98.5 ± 17	78.9	90.4 ± 3.8	103	79.6 ± 5.9	108 ± 1.4	–
O=c1cc[nH]c(=O)[nH]1 [Uracil]	–	–	–	–	120 ± 20	139	116 ± 28	98.8	64.47 ± 0.33	116	101 ± 7	135 ± 11	–
CCN(CC)C(=O)C1(c2ccccc2)CC1CN.Cl (stereo unspecified) [Milnacipran HCl]	–	–	–	–	68.6 ± 44	137	96.4 ± 9.2	98.1	127 ± 14	105	86.4 ± 1.7	93.8 ± 47	–
O=c1[nH]cc(F)c(=O)[nH]1 [Fluorouracil (Adrucil)]	–	–	–	–	136 ± 18	112	75.1 ± 7.2	167	81.1 ± 6	151	139.3 ± 0.23	106 ± 20	–
CC(C)(C)C(=O)OCOP(=O)(COCCn1cnc2c(N)ncnc21)OCOC(=O)C(C)(C)C [Adefovir Dipivoxil]	–	–	–	–	109 ± 43	148	62.7 ± 38	105	43.6 ± 9.2	129	101 ± 9.6	50.6 ± 3.7	–
